# Assay results from PubChem BioAssay (EPA / NIEHS).
# Values joined by “and” are separate entries in the source; they are usually repeats but may differ in a detail not shown here. Equal entries are not always repeated. Records with an inconclusive call do not appear. Where a structure was tested more than once in an assay, its records may differ in their call. Active and inactive are the calls of the source. How the source made its calls, unless noted: active means hit-call score of the fitted dose curve at least 0.9, where 1 is the maximum; inactive means score below 0.9.
# Experiments:
# CD69, CD69 (gene 969) = assay: BSK_LPS_CD69: BioMAP Diversity Plus: LPS Assay for CD69 Biomarker Activity (AID 2284303); details: primary human HUVEC with PBMC
# How it was run: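 Human umbilical vein endothelial cells co-cultured with PBMC under LPS stimulation, chemical exposure 24 h; cell-surface CD69 measured by ELISA and fitted in the positive direction versus DMSO.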
# IYD (gene 389434) = assay: CCTE_GLTED_hIYD: CCTE's human Iodotyrosine Deiodinase (xIYD) Inhibition Assay, Great Lakes Toxicology and Ecology Division (GLTED) Lab (AID 2284317; active means hit-call score of the fitted dose curve at least 0.9, where 1 is the maximum;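 further: cell-free human IYD enzyme made in baculovirus insect cells; iodide freed from monoiodotyrosine measured by cerium arsenite color change at 420 nm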)
# How it was run: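 First, recombinant human IYD (baculovirus-insect cells), MIT and chemical incubated 3 h. Next, iodide isolated on Dowex. Finally, Sandell-Kolthoff rate read at 420 nm, with platewise normalization to MNT and solvent controls.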
# [1] = read-out: Interleukin-1 alpha (IL1a), IL1A (gene 3552); assay: BSK_IMphg_IL1a: BioMAP Diversity Plus: IMphg Assay for Interleukin-1 alpha (IL1a) Biomarker Activity (AID 2284290); details: primary human endothelial cells with macrophages
# How it was run: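 Human venular endothelial cells co-cultured with macrophages, IMphg system. IL-1α is measured by ELISA 24 h after dosing and fitted in the positive direction against DMSO. Cytotoxicity is assessed by SRB staining of parallel cultures.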
# [2] = read-out: E-selectin (Homo sapiens) (UniProt P16581); assay: BSK_IMphg_ESelectin: BioMAP Diversity Plus: IMphg Assay for Eselectin Biomarker Activity (AID 2284291); details: primary human endothelial cells with macrophages
# How it was run: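 Human venular endothelial cell–macrophage co-culture, E-selectin measured by ELISA 24 h after chemical dosing. Signal fitted in the positive direction against DMSO as negative control and baseline.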
# [3] = BSK_IMphg_SRB: Viability Assessment in the BioMAP Diversity Plus: IMphg Assay (AID 2284292); details: primary human endothelial cells with macrophages;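 further: measured one day after compound addition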
# How it was run: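 Human venular endothelial cells with macrophages, 24 h after chemical dosing; total protein by 0.1% SRB staining after 10% TCA fixation, read at 560 nm. Positive-direction fitting versus DMSO baseline.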
# [4] = read-out: Macrophage colony-stimulating factor (MCSF), CSF1 (gene 1435); assay: BSK_IMphg_MCSF: BioMAP Diversity Plus: IMphg Assay for Macrophage colony-stimulating factor (MCSF) Biomarker Activity (AID 2284293); details: primary human endothelial cells with macrophages
# How it was run: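 Co-culture of human venular endothelial cells and macrophages, 24 hours of chemical exposure. M-CSF quantified by ELISA, with parallel SRB total-protein staining for cytotoxicity; activity fitted relative to DMSO.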
# [5] = read-out: Interleukin-10 (IL10), IL10 (gene 3586); assay: BSK_IMphg_IL10: BioMAP Diversity Plus: IMphg Assay for Interleukin-10 (IL10) Biomarker Activity (AID 2284294); details: primary human endothelial cells with macrophages
# How it was run: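 Human venular endothelial cells cocultured with macrophages, dosed 24 h; IL-10 measured by ELISA, activity relative to DMSO. Cytotoxicity assessed in parallel cultures by sulforhodamine B total-protein staining.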
# [6] = BSK_IMphg_SRB.Mphg: Macrophage Viability Assessment in the BioMAP Diversity Plus: IMphg Assay (AID 2284295); details: primary human endothelial cells with macrophages
# How it was run: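 Venular endothelial cells co-cultured with macrophages, read 24 h after dosing. Total protein measured by 0.1% SRB staining after 10% TCA fixation, absorbance at 560 nm. Fitted in positive direction against DMSO baseline.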
# [7] = IUF_NPC2c_oligodendrocyte_migration_120hr: Leibniz Research Institute for Environmental Medicine (IUF) 120-hour Neural Progenitor Cell Migration Assay for Oligodendrocyte Migration (NPC2c) (AID 2284297)
# How it was run: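 Read-out is the mean distance of O4-positive oligodendrocytes from the sphere core edge at 120 h, normalized to radial glia migration and fitted in the gain direction against DMSO. Spheres of primary human neural progenitors differentiated on laminin under continuous compound exposure.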
# [8] = IUF_NPC2a_radial_glia_migration_120hr: Leibniz Research Institute for Environmental Medicine (IUF) 120-hour Neural Progenitor Cell Migration Assay for Radial Glia Migration (NPC2a) (AID 2284298)
# How it was run: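 Readout: distance in um from sphere core edge to migration-area edge, derived from Hoechst nuclei density with a threshold-defined polynomial boundary. Spheres: hNPC, GW 16-19, 0.3 mm, on PDL/laminin; exposure 5 days; DMSO is baseline.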
# [9] = IUF_NPC2a_radial_glia_migration_72hr: Leibniz Research Institute for Environmental Medicine (IUF) 72-hour Neural Progenitor Cell Migration Assay for Radial Glia Migration (NPC2a) (AID 2284299)
# How it was run: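 Migration out of plated human neural progenitor spheres is scored at 72 h as the distance in um from the sphere core edge to the edge of the migration area. Values are the mean of four manual measurements per well, normalised to DMSO.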
# [10] = IUF_NPC2b_neuronal_migration_120hr: Leibniz Research Institute for Environmental Medicine (IUF) 120-hour Neural Progenitor Cell Migration Assay for Neuron Migration (NPC2b) (AID 2284300)
# How it was run: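 Read-out is mean distance from sphere edge to each TUBB3-positive neuron at 120 h, expressed relative to radial glia migration distance and to DMSO baseline. Single 0.3 mm human NPC spheres differentiated on laminin under continuous compound exposure.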
# [11] = IUF_NPC3_neuronal_differentiation_120hr: Leibniz Research Institute for Environmental Medicine (IUF) 120-hour Neuronal Differentiation Assay (NPC3) (AID 2284301)
# How it was run: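 Human fetal (GW 16-19) neural progenitor spheres (0.3 mm) plated on poly-D-lysine/laminin in N2 differentiation medium, exposed 120 h at 37C with half-medium renewal day 3; 7 concentrations. TUBB3+ cells as % of Hoechst nuclei, CNN-identified; DMSO baseline.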
# [12] = IUF_NPC4_neurite_length_120hr: Leibniz Research Institute for Environmental Medicine (IUF) 120-hour Neuronal Morphology Assay for Neurite Length (NPC4) (AID 2284302)
# How it was run: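 Human fetal neural progenitor spheres (0.3 mm) plated on poly-D-lysine/laminin in N2 differentiation medium, exposed from day 0 for 120 h with half-medium refresh at day 3, 37C. Mean neurite length (um) of TUBB3-positive neurons from skeletonized immunostaining images; DMSO ≤0.1%.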
# [13] = IUF_NPC5_oligodendrocyte_differentiation_120hr: Leibniz Research Institute for Environmental Medicine (IUF) 120-hour Oligodendrocyte Differentiation Assay (NPC5) (AID 2284304; active means hit-call score of the fitted dose curve at least 0.9, where 1 is the maximum;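 further: primary human fetal neural progenitor spheres plated to migrate and differentiate; share of O4-positive cells among Hoechst nuclei found by CNN image analysis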)
# How it was run: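 Oligodendrocyte differentiation was scored after 120 h as the O4-positive share of Hoechst-stained nuclei across the neurosphere migration area, using a trained convolutional neural network on high-content fluorescence images. Human fetal neural progenitor spheres were dosed from day 0, normalised to DMSO.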
# [14] = IUF_NPC4_neurite_area_120hr: Leibniz Research Institute for Environmental Medicine (IUF) 120-hour Neuronal Morphology Assay for Neurite Area (NPC4) (AID 2284305; active means hit-call score of the fitted dose curve at least 0.9, where 1 is the maximum)
# How it was run: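 Human fetal neural progenitor spheres (0.3 mm) plated on poly-D-lysine/laminin in N2 differentiation medium, exposed 120 h (7 concentrations, DMSO ≤0.1%, half-medium refresh day 3). Fixed, TUBB3 immunostained; mean neurite area per neuron by Omnisphero skeletonization.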
# [15] = IUF_NPC2-5_cytotoxicity_72hr: Cytotoxicity Assessment at 72 hours in the Leibniz Research Institute for Environmental Medicine (IUF) Neural Progenitor Cell Migration and Differentiation Assay for Cytotoxicity (NPC2-5) (AID 2284306; active means hit-call score of the fitted dose curve at least 0.9, where 1 is the maximum;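 further: LDH release into supernatant measured by resorufin fluorescence marking membrane damage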)
# How it was run: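 Human fetal primary neural progenitor spheres (0.3 mm) plated on poly-D-lysine/laminin in N2 differentiation medium, exposed from day 0 at 37C. LDH-dependent resazurin-to-resorufin fluorescence in supernatant at 72 h; 7 concentrations, DMSO at most 0.1%.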
# [16] = IUF_NPC2-5_cytotoxicity_120hr: Cytotoxicity Assessment at 120 hours in the Leibniz Research Institute for Environmental Medicine (IUF) Neural Progenitor Cell Migration and Differentiation Assay (NPC2-5) (AID 2284307; active means hit-call score of the fitted dose curve at least 0.9, where 1 is the maximum)
# How it was run: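 Sphere plating starts differentiation and exposure together at day 0. Compound solution is half-replaced on day 3. At 120 h, medium supernatant is taken for an LDH membrane-integrity read based on resazurin reduction to resorufin fluorescence.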
# [17] = IUF_NPC2-5_cell_number_120hr: Cell Number Assessment at 120 hours in the Leibniz Research Institute for Environmental Medicine (IUF) Neural Progenitor Cell Migration and Differentiation Assay (NPC2-5) (AID 2284308);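 further: count of Hoechst-stained nuclei in migration zone around plated human neural progenitor spheres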
# How it was run: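 hNPC spheres, one per well, PDL/laminin, N2 medium, 37C, 5% CO2. Dosing day 0 → half-medium change with fresh compound day 3 → fix 120 h. Readout: Hoechst+ nuclei count, migration area; 7 concentrations plus solvent control.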
# [18] = IUF_NPC2-5_viability_120hr: Viability Assessment at 120 hours in the Leibniz Research Institute for Environmental Medicine (IUF) Neural Progenitor Cell Migration and Differentiation Assay (NPC2-5) (AID 2284312)
# How it was run: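 Human fetal neural progenitor spheres (0.3 mm) plated on poly-D-lysine/laminin in N2 differentiation medium, exposed 120 h with half-medium refresh at day 3. Viability by alamar blue resazurin fluorescence; 7 concentrations, DMSO max 0.1%.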
# Sequence of E-selectin (Homo sapiens) (P16581 whole entry, looked up): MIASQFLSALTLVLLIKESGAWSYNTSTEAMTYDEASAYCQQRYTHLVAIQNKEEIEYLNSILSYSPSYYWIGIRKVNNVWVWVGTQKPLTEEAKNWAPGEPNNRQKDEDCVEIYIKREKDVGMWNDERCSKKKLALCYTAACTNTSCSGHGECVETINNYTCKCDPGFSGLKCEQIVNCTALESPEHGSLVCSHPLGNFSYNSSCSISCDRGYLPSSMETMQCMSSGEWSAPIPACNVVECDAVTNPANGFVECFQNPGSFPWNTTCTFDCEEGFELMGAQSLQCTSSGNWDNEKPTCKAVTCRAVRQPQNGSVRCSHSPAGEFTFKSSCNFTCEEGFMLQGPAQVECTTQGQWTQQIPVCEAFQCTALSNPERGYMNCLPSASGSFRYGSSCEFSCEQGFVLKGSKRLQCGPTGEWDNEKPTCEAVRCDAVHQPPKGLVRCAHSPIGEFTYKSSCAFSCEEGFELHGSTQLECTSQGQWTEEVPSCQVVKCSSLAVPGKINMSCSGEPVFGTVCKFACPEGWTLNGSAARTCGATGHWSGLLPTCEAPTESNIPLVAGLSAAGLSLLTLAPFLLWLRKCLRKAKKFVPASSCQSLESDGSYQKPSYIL
smiles,measurement,setting,value
CCCC(C)C(=O)OCC (stereo unspecified),outcome,"CD69, CD69 (gene 969)",inactive
CCCCCCCOC(=O)c1ccc(O)cc1,AC50,IYD (gene 389434),50.4 µM (active)
CCCCCCCCCC[N+](C)(CCCCCCCCCC)CCC[Si](OC)(OC)OC,AC50,IYD (gene 389434),77.2 µM (active)
Nc1nc(N)nc(-c2ccccc2)n1,outcome,"CD69, CD69 (gene 969)",inactive
CCCCCCCCCCCCCCCCCCOS(=O)(=O)O,AC50,IYD (gene 389434),19.5 µM (active)
CCCCC(CC)COC(=O)/C=C/c1ccc(OC)cc1 (stereo unspecified),outcome,IYD (gene 389434),inactive
O=c1c(O)c(-c2ccc(O)cc2O)oc2cc(O)cc(O)c12,AC50,IYD (gene 389434),144 µM (active)
CN(C)c1ccc2nc3ccc(=[N+](C)C)cc-3sc2c1,AC50,IYD (gene 389434),2.73 µM (active)
CCCCCCCCCCCC(=O)N(C)CC(=O)O,outcome,"CD69, CD69 (gene 969)",inactive
CCCCC/C=C\C/C=C\CCCCCCCC(=O)O,AC50,IYD (gene 389434),137 µM (active)
CC(C)C(=O)OCCc1ccccc1,outcome,"CD69, CD69 (gene 969)",inactive
O=C(Nc1ccccc1)c1cc(Cl)ccc1O,outcome,IYD (gene 389434),inactive
O=C(O)C(F)(F)C(F)(F)C(F)(F)C(F)(F)C(=O)O,outcome,[1],inactive
same,outcome,[2],inactive
same,outcome,[3],inactive
same,outcome,[4],inactive
same,outcome,[5],inactive
same,outcome,[6],inactive
same,outcome,"CD69, CD69 (gene 969)",inactive
C[N+](C)(C)CCCNS(=O)(=O)C(F)(F)C(F)(F)C(F)(F)C(F)(F)C(F)(F)C(F)(F)C(F)(F)C(F)(F)F,outcome,[1],inactive
same,AC50,[2],30 µM (active)
same,outcome,[2],inactive
same,AC50,[3],34.3 µM (active) and 42.3 µM (active)
same,outcome,[4],inactive
same,AC50,[5],41 µM (active) and 36.9 µM (active)
same,AC50,[6],46.2 µM (active) and 30 µM (active)
same,AC50,"CD69, CD69 (gene 969)",30 µM (active)
same,outcome,"CD69, CD69 (gene 969)",inactive
c1ccc(Nc2cccc3ccccc23)cc1,AC50,"CD69, CD69 (gene 969)",36.5 µM (active) and 20 µM (active)
CC(CCC(=O)O)(c1ccc(O)cc1)c1ccc(O)cc1,outcome,"CD69, CD69 (gene 969)",inactive
Oc1ccccc1Cc1ccccc1O,outcome,"CD69, CD69 (gene 969)",inactive
CCCCNS(=O)(=O)c1ccccc1,outcome,[7],inactive
same,outcome,[8],inactive
same,outcome,[9],inactive
same,outcome,[10],inactive
same,outcome,[11],inactive
same,outcome,[12],inactive
same,outcome,[13],inactive
same,outcome,[14],inactive
same,outcome,[15],inactive
same,outcome,[16],inactive
same,outcome,[17],inactive
same,outcome,[18],inactive
CCCCCCCCCCCCc1ccc(O)cc1,AC50,IYD (gene 389434),24 µM (active)
Cc1c(C(=O)c2c[nH]n(C)c2=O)ccc(S(C)(=O)=O)c1C1=NOCC1,outcome,[7],inactive
same,outcome,[8],inactive
same,outcome,[9],inactive
same,outcome,[10],inactive
same,outcome,[11],inactive
same,outcome,[12],inactive
same,outcome,[13],inactive
same,outcome,[14],inactive
same,outcome,[15],inactive
same,outcome,[16],inactive
same,outcome,[17],inactive
same,outcome,[18],inactive
